# Measurements: PubChem BioAssay (NCATS)
# Records with an inconclusive call do not appear. Activity calls are given as the source filed them. Calls come from the whole dose curve; as a rule, active = well fitted curve in the direction sought with a large enough effect; inconclusive = small, poorly fitted or top-dose-only effect, or another doubt; inactive = no such curve, though single readings can be large; an effect the other way counts as inactive or inconclusive. Peptide text beside a SMILES is read from it.
# Tested on: not listed separately
# Assay: qHTS Assay for Lipid Storage Modulators (AID 1519)
# Settings: Drosophila S3 cells, BODIPY lipid droplet/cell ratio, laser cytometry; measured here: lipid channel max response; cells loaded with oleic acid
# Procedure, shortened: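 Cells seeded at 5,000 per well were treated with compounds over a concentration series and loaded with oleic acid (400 uM, as added). Lipid droplet fluorescence (488 nm excitation, 500-530 nm channel) was read by laser-scanning cytometry and normalized to 20 uM Triacsin C.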
row,Compound,max response [%]
1,COC(=O)C(Cc1ccccc1)NC(=O)C(N)CC(=O)O (stereo not drawn) (H-Asp-Phe-OMe; configuration not given here),3.61
2,CC[C@@]12CCCN3CCc4c(n(c5ccccc45)[C@](O)(C(=O)OC)C1)C32 (some centres undefined),38.6
3,CC1(C)SC2C(N3C(=O)C(c4ccccc4)NC3(C)C)C(=O)N2C1C(=O)O (centres undefined),31
4,CC1CCC(C(C)C)C(=O)C1 (centres undefined),14.2
5,CC(=O)N[C@H](CC(C)C)C(=O)O,16.6
6,CC(C)C1CCC(C(=O)NC(Cc2ccccc2)C(=O)O)CC1 (centres undefined),10.2
7,COc1ccc2cc(C(C)CO)ccc2c1 (centres undefined),24.6
8,COc1ccc2cc1Oc1ccc(cc1)CC1c3c(cc4c(c3Oc3cc5c(cc3OC)CCN(C)C5C2)OCO4)CCN1C (centres undefined),21
9,CNC1C(OC2C(O[C@@H]3C(O)C(O)[C@@H](N=C(N)N)C(O)C3N=C(N)N)OC(C)[C@@]2(O)CO)OC(CO)C(O)C1O (some centres undefined),25.4
10,CC1C2CCC3C4CC=C5CC(N(C)C)CC[C@@]5(C)C4CC[C@@]32CN1C (some centres undefined),22.7
11,C[C@]12C=CC(=O)C=C1CCC1C2C(O)C[C@]2(C)C1CC[C@]2(O)C(=O)CO (some centres undefined),24.5
12,COc1ccc2c(c1)N(C[C@@H](C)CN(C)C)c1ccccc1S2,-12.9
13,CCOC(=O)C1=CC(OC(CC)CC)C(NC(C)=O)C(N)C1 (centres undefined),27.8
14,COc1c(O)cc(O)cc1O,4.87
15,CN(C)CCc1c[nH]c2ccc(CC3COC(=O)N3)cc12 (centres undefined),11.4
16,Nc1ncnc2c1nc(Br)n2[C@H]1O[C@H]2COP(=O)(O)O[C@H]2[C@@H]1O,0.508
17,NCC1CCC(N)C(O[C@@H]2C(O)[C@H](O[C@H]3OC(CO)C(O)C(N)C3O)[C@@H](N)C[C@H]2N)O1 (some centres undefined),44.9
18,OCC1O[C@H](OC2C(CO)O[C@@](O)(CO)C2O)C(O)C(O)C1O (some centres undefined),24
19,CC1(C)OC2CO[C@]3(COS(N)(=O)=O)OC(C)(C)OC3C2O1 (some centres undefined),8.91
20,Cc1cc(O)c(C=O)c2c1C(=O)Oc1c(C)c(O)c3c(c1O2)C(O)OC3=O (centres undefined),21
21,CC(=O)OC1CCC2C3CCc4cc(O)ccc4C3CCC12C (centres undefined),8.25
22,CN(C)CCCOC1C(C(O)CO)OC2OC(C)(C)O[C@@H]21 (some centres undefined),18.7
23,COc1cc(C2c3cc4c(cc3C(O[C@@H]3OC5COC(c6cccs6)OC5C(O)C3O)C3COC(=O)C23)OCO4)cc(OC)c1O (some centres undefined),-100

# Biological target: Tyrosyl-DNA phosphodiesterase 1 (Homo sapiens) (UniProt Q9NUW8)
# Assay: Confirmation Assay for Inhibitors of Tyrosyl-DNA Phosphodiesterase (TDP1) (AID 489007); note: potency is the fitted concentration of half-maximal effect; nearly all actives have a fitted effect of over 40% in size
# Settings: recombinant human TDP1 enzymatic activity, dose-response
# Procedure, shortened: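 Recombinant human Tdp1 (1 nM final), expressed in E. coli, preincubated 15 min with compound. Then 15 nM 5'-biotin/3'-phosphotyrosine-FITC DNA substrate added for 5 min at room temperature. AlphaScreen beads (10 ug/ml) added for 10 min; cleavage gives signal loss.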
# Sequence of Tyrosyl-DNA phosphodiesterase 1 (Homo sapiens) (Q9NUW8 whole entry, looked up): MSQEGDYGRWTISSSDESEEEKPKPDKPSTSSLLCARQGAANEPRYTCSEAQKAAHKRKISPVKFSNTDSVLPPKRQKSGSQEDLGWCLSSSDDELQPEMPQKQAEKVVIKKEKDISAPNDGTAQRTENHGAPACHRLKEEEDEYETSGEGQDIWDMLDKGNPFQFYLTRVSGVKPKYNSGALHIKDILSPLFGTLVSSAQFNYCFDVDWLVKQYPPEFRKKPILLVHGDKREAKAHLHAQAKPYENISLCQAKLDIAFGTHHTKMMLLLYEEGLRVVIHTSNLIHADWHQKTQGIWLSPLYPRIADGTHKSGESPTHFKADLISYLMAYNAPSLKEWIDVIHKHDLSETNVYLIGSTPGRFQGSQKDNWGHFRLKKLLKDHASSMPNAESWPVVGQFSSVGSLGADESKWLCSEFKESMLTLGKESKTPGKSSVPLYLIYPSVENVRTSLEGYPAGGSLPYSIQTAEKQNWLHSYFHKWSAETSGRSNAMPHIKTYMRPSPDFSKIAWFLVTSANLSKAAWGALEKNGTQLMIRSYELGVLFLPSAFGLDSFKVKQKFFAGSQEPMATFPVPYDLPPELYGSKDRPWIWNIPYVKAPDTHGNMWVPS
row,Compound,Potency
1,CC1=C(CCC(=O)O)c2cc3nc(cc4[nH]c(cc5[nH]c(cc1n2)c(C)c5C(C)O)c(C)c4C(C)O)C(C)=C3CCC(=O)O (centres undefined),6.31 µM (active)
2,Cc1cc(O)c(C=O)c2c1C(=O)Oc1c(COC(=O)/C=C/C(=O)O)c(O)c(C(=O)O)c(C)c1O2,3.16 µM (active)
3,COc1c(O)cc(O)cc1O,8.91 µM (active)
4,Cc1cc(O)c(C=O)c2c1C(=O)Oc1c(C)c(O)c3c(c1O2)C(O)OC3=O (centres undefined),5.62 µM (active)

# Biological target: ATP-dependent 6-phosphofructokinase (Trypanosoma brucei brucei) (UniProt O15648)
# Assay: qHTS Assay to Find Inhibitors of T. brucei phosphofructokinase: hit validation (AID 492961);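 note: luminescence reports ADP formed as PFK phosphorylates fructose-6-phosphate with ATP; % is set by controls: 0 for no effect and ±100 for the full control effect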
# Settings: T. brucei PFK, ADP-Glo luminescence; series mostly up to 24.3 µM; activity change, negative = inhibition: at the top concentration
# Procedure, shortened: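 Inhibition of parasite PFK is measured as reduced ADP formation, quantified via luciferase after ATP depletion. Assay used 0.1 mM ATP, 0.5 mM F6P, 1.25 nM enzyme, 45 min incubation.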
# Sequence of ATP-dependent 6-phosphofructokinase (Trypanosoma brucei brucei) (O15648 whole entry, looked up): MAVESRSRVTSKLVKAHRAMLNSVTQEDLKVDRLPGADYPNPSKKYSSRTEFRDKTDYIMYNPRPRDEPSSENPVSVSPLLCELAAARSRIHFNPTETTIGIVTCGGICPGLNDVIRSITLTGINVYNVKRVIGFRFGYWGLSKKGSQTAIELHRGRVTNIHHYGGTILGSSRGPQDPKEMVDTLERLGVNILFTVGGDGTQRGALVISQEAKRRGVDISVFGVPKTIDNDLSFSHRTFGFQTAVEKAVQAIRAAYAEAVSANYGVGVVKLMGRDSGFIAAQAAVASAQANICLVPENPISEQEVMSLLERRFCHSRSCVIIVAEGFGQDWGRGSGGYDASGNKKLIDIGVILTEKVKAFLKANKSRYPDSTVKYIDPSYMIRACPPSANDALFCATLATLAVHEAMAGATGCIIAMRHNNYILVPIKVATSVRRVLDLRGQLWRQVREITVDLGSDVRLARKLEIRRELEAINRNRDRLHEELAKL
row,Compound,"activity change, negative = inhibition"
1,CCC(C)C(=O)OC1CCC=C2C=CC(C)C(CCC3CC(O)CC(=O)O3)[C@@H]21 (some centres undefined),0% [at 51.4 µM] (inactive)
2,C[C@]1(c2ccccc2)OC(C(=O)O)=CC1=O,-4.06% [at 51.4 µM] (inactive)
3,OCC1OC([S-])[C@H](O)C(O)C1O.[Au+] (some centres undefined),0% [at 51.4 µM] (inactive)
4,COC(=O)N/N=C/C1=C[N+](=O)c2ccccc2[N+]1=O,4.14% [at 51.4 µM] (inactive)
5,CN1CC(=O)N=C1N,10.7% [at 51.4 µM] (inactive)
6,CNC1CC(N)[C@H](O)[C@@H](O[C@@H]2OC(CO)C3OC4(OC(C(N)CO)C(O)C(O)C4O)O[C@@H]3[C@H]2O)C1O (some centres undefined),0% [at 51.4 µM] (inactive)
7,COC1C=CO[C@@]2(C)Oc3c(C)c(O)c4c(O)c(c(C=NN5CCN(C)CC5)c(O)c4c3C2=O)NC(=O)/C(C)=C\C=CC(C)C(O)[C@@H](C)C(O)C(C)[C@H](OC(C)=O)C1C (some centres undefined),-13.6% [at 51.4 µM] (inactive)
8,CC(=O)N[C@@H]1C(O)OC(CO)C(O)C1O (some centres undefined),-1.77% [at 51.4 µM] (inactive)
9,CCC(CCC(C)C1CCC2C3CC=C4CC(O)CC[C@@]4(C)C3CC[C@@]12C)C(C)C (some centres undefined),0.496% [at 51.4 µM] (inactive)
10,O=C1OC(CO)C(O)C(O)C1O (centres undefined),-2.75% [at 51.4 µM] (inactive)
11,COc1ccc(CC(N)C(=O)NC2C(CO)OC(n3cnc4c(N(C)C)ncnc43)C2O)cc1 (centres undefined),-7.94% [at 51.4 µM] (inactive)
12,CCCC(=O)O[C@]1(C(=O)CO)CCC2[C@@H]3CCC4=CC(=O)CC[C@]4(C)C3C(O)C[C@]21C (some centres undefined),-6.34% [at 51.4 µM] (inactive)
13,COC(=O)C(Cc1ccccc1)NC(=O)C(N)CC(=O)O (stereo not drawn) (H-Asp-Phe-OMe; configuration not given here),7.05% [at 51.4 µM] (inactive)
14,CC[C@@]12CCCN3CCc4c(n(c5ccccc45)[C@](O)(C(=O)OC)C1)C32 (some centres undefined),11.2% [at 51.4 µM] (inactive)
15,CC1(C)SC2C(N3C(=O)C(c4ccccc4)NC3(C)C)C(=O)N2C1C(=O)O (centres undefined),-12% [at 51.4 µM] (inactive)
16,CC1CCC(C(C)C)C(=O)C1 (centres undefined),-1.18% [at 51.4 µM] (inactive)

row,Compound,"activity change, negative = inhibition"
1,CC(=O)N[C@H](CC(C)C)C(=O)O,0% [at 51.4 µM] (inactive)
2,CC(C)C1CCC(C(=O)NC(Cc2ccccc2)C(=O)O)CC1 (centres undefined),-4.72% [at 51.4 µM] (inactive)
3,COc1ccc2cc(C(C)CO)ccc2c1 (centres undefined),-13.9% [at 51.4 µM] (inactive)
4,COc1ccc2cc1Oc1ccc(cc1)CC1c3c(cc4c(c3Oc3cc5c(cc3OC)CCN(C)C5C2)OCO4)CCN1C (centres undefined),-7.38% [at 51.4 µM] (inactive)
5,CNC1C(OC2C(O[C@@H]3C(O)C(O)[C@@H](N=C(N)N)C(O)C3N=C(N)N)OC(C)[C@@]2(O)CO)OC(CO)C(O)C1O (some centres undefined),0.316% [at 51.4 µM] (inactive)
6,CC1C2CCC3C4CC=C5CC(N(C)C)CC[C@@]5(C)C4CC[C@@]32CN1C (some centres undefined),0% [at 51.4 µM] (inactive)
7,C[C@]12C=CC(=O)C=C1CCC1C2C(O)C[C@]2(C)C1CC[C@]2(O)C(=O)CO (some centres undefined),0.306% [at 51.4 µM] (inactive)
8,COc1ccc2c(c1)N(C[C@@H](C)CN(C)C)c1ccccc1S2,2.24% (inactive)
9,CCOC(=O)C1=CC(OC(CC)CC)C(NC(C)=O)C(N)C1 (centres undefined),-2.11% [at 51.4 µM] (inactive)
10,CN(C)CCc1c[nH]c2ccc(CC3COC(=O)N3)cc12 (centres undefined),0.265% [at 51.4 µM] (inactive)
11,NCC1CCC(N)C(O[C@@H]2C(O)[C@H](O[C@H]3OC(CO)C(O)C(N)C3O)[C@@H](N)C[C@H]2N)O1 (some centres undefined),-4.87% [at 51.4 µM] (inactive)
12,OCC1O[C@H](OC2C(CO)O[C@@](O)(CO)C2O)C(O)C(O)C1O (some centres undefined),-6.37% [at 51.4 µM] (inactive)
13,CC1(C)OC2CO[C@]3(COS(N)(=O)=O)OC(C)(C)OC3C2O1 (some centres undefined),2.1% [at 51.4 µM] (inactive)
14,CC(=O)OC1CCC2C3CCc4cc(O)ccc4C3CCC12C (centres undefined),-4.87% [at 51.4 µM] (inactive)
15,CN(C)CCCOC1C(C(O)CO)OC2OC(C)(C)O[C@@H]21 (some centres undefined),-9.1% [at 51.4 µM] (inactive)
16,COc1cc(C2c3cc4c(cc3C(O[C@@H]3OC5COC(c6cccs6)OC5C(O)C3O)C3COC(=O)C23)OCO4)cc(OC)c1O (some centres undefined),3.36% [at 51.4 µM] (inactive)
